Results from PubChem BioAssay (Tox21).
“And” between values parts separate entries of the source, which are not always exact repeats. Identical values can stand only once. Records with an inconclusive call do not appear. A structure can be active in one record and inactive in another. The source made the active and inactive calls. Unless noted, calls come from the whole dose curve; as a rule, active = well fitted curve in the direction sought with a large enough effect in the repeat runs; inconclusive = weak or mixed curves; inactive = no such curve, though single readings can be large; an effect the other way counts as inactive or inconclusive.

What was measured:
[1] = biological target: Estrogen receptor beta (Homo sapiens) (UniProt Q92731); test: qHTS assay to identify small molecule agonists of the estrogen receptor beta (ER-beta) signaling pathway (AID 1259377; active = well fitted activation curve with a large enough effect in the signal ratio in the repeat runs, not every such curve was filed as active; the % refers to the signal ratio)
Outline: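 Agonist mode cell assay in GripTite HEK293T cells expressing an ER-beta fusion that drives beta-lactamase from an Upstream Activator Sequence; 16 hr compound exposure at 37C, then 2 h LiveBLAzer B/G FRET substrate at room temperature, fluorescence read-out.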

[2] = biological target: Estrogen receptor beta (Homo sapiens) (UniProt Q92731); test: qHTS assay to identify small molecule antagonists of the estrogen receptor beta (ER-beta) signaling pathway (AID 1259378; active = well fitted inhibition curve with a large enough effect in the signal ratio in the repeat runs, not every such curve was filed as active; the % refers to the signal ratio)
Outline: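 ER-beta-UAS-bla HEK293T cells in 2% charcoal-stripped FBS medium treated with compound plus 1nM final 17-beta-estradiol for 16 hr at 37C. Beta-lactamase reporter read by FRET substrate fluorescence after 2 hours at room temperature.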

[3] = qHTS assay to identify small molecule agonists of the androgen receptor (AR) signaling pathway in the presence of an antagonist - cell viability counter screen (AID 1259379); note: nearly all actives have a fitted effect of over 25% in size; note: potency is the fitted concentration of half-maximal effect
Outline: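 In MDA-kb2 cells (human breast carcinoma, MMTV-luciferase), compounds at 15 concentrations plus 3.0uM nilutamide; 16 hr, 37C, 0% CO2; CellTiter-Fluor fluorescence read for viability.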

[4] = biological target: Androgen receptor (Homo sapiens) (UniProt P10275); test: qHTS assay to identify small molecule agonists of the androgen receptor (AR) signaling pathway in the presence of an antagonist (AID 1259381; calls by dose curve; note: nearly all actives have a fitted effect of over 15% in size)
Outline: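 Here, 15-concentration compound series were pin-transferred onto MDA-kb2 MMTV-luciferase cells already dosed with nilutamide (3.0uM final). After 16hr at 37C, ONE-Glo was added and luminescence read 30min later at room temperature.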

[5] = qHTS assay to identify small molecule antagonists of the estrogen receptor beta (ER-beta) signaling pathway - cell viability counter screen (AID 1259382); note: nearly all actives have a fitted effect of over 55% in size; note: potency is the fitted concentration of half-maximal effect
Outline: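 Tox21 10K library tested in qHTS format on ER-beta-bla HEK293T cells stimulated with 1nM E2; 16 hr treatment at 37C. Same-well CellTiter-Glo luminescence served as the cell viability measure.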

[6] = biological target: Estrogen receptor (Homo sapiens) (UniProt P03372); test: qHTS assay to identify small molecule agonists of the estrogen receptor alpha (ER-alpha) signaling pathway in the presence of an antagonist (AID 1259383; calls by dose curve; note: nearly all actives have a fitted effect of over 15% in size; note: potency is the fitted concentration of half-maximal effect; for activation: top concentration of the series differs between compounds)
Outline: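 In VM7Luc4E2 cells, 4,000 per well, compounds at 15 concentrations were co-incubated 22hr at 37C with 10.0nM final ICI-182,780. Luminescence from the stably transfected 4×ERE-luciferase reporter was recorded 30min after ONE-Glo addition.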

[7] = qHTS assay to identify small molecule agonists or antagonists of the thyroid stimulating hormone receptor (TSHR) signaling pathway - wild type cell line counter screen (AID 1259384; calls by dose curve)
Outline: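 Wild-type Hek293 cells, 800/well, 18 h at 37C, then compound with Ro20-1724 for 30 min RT. cAMP by HTRF (cAMP-d2/anti-cAMP cryptate), 1 h RT, fluorescence read. 15 concentrations, triplicates.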

[8] = biological target: Thyrotropin receptor (Homo sapiens) (UniProt P16473); test: qHTS assay to identify small molecule antagonists of the thyroid stimulating hormone receptor (TSHR) signaling pathway (AID 1259385; calls by dose curve; note: nearly all actives have a fitted effect of over 20% in size)
Outline: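 TSHR-HEK293 cells (800/well) plated 18 h, then compounds with Ro20-1724 and TSH at 1.5 ng/mL final, 30 min at room temperature. cAMP quantified by HTRF (cAMP-d2/anti-cAMP-cryptate, 1 h); 15 concentrations in triplicate.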

[9] = qHTS assay to identify small molecule agonists of the estrogen receptor alpha (ER-alpha) signaling pathway in the presence of an antagonist - cell viability counter screen (AID 1259386);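 note: cells exposed to compounds for 22 h at 37 °C before the viability read; nearly all actives have a fitted effect of over 30% in size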; note: potency is the fitted concentration of half-maximal effect
Outline: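 Fluorescent CellTiter-Fluor viability signal from VM7Luc4E2 cells, with the reagent added during the final hour of a 22hr compound exposure at 37C in the presence of 10.0nM ICI-182,780.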

[10] = biological target: Progesterone receptor (Homo sapiens) (UniProt P06401); test: qHTS assay to identify small molecule agonists of the progesterone receptor (PR) signaling pathway (AID 1346784; calls by dose curve; note: nearly all actives have a fitted effect of over 30% in size)
Outline: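 Cells (PR-UAS-bla HEK 293T, GripTite) were plated in assay medium containing 2% charcoal-stripped FBS and incubated 6 hr. Test compounds in DMSO were added for 16 hr at 37C. FRET substrate was then loaded for 2 hr at room temperature before fluorescence reading.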

[11] = biological target: Progesterone receptor (Homo sapiens) (UniProt P06401); test: qHTS assay to identify small molecule antagonists of the progesterone receptor (PR) signaling pathway (AID 1346795; active = well fitted inhibition curve with a large enough effect in the signal ratio in the repeat runs, not every such curve was filed as active; the % refers to the signal ratio; note: potency is the fitted concentration of half-maximal effect)
Outline: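 Antagonist mode: compounds tested against 1 nM (final) promegestone stimulation in HEK293T cells expressing PR-UAS-bla reporter, 16 hr at 37C, 5% CO2; beta-lactamase activity detected via B/G FRET substrate after 2 hr at room temperature.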

[12] = qHTS assay to identify small molecule agonists of the progesterone receptor (PR) signaling pathway - cell viability counter screen (AID 1346799; calls by dose curve; note: nearly all actives have a fitted effect of over 45% in size)
Outline: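 Cells (PR-UAS-bla HEK293T) are plated at 3,000/well in 2% charcoal-stripped FBS medium, rested 6 hr, dosed and incubated 16 hr at 37C. CellTiter-Glo is then added and luminescence measured after 30 min at room temperature.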

[13] = qHTS assay to identify small molecule antagonists of the TGF-beta/Smad signaling pathway - cell viability counter screen (AID 1346824); note: nearly all actives have a fitted effect of over 50% in size; note: potency is the fitted concentration of half-maximal effect
Outline: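 SBE-bla HEK 293T cells, incubated overnight, then compound plus 0.25 ng/mL TGF-beta1 (stock added) for 5 hr at 37 C. Viability was read in the same wells by CellTiter-Glo luminescence after 30 min at room temperature.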

[14] = qHTS assay to identify small molecule agonists of the TGF-beta/Smad signaling pathway (AID 1346859; active = well fitted activation curve with a large enough effect in the signal ratio in the repeat runs, not every such curve was filed as active; the % refers to the signal ratio; note: series mostly up to about 77 µM)
Outline: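 Reporter line: HEK 293T with stably integrated SBE-controlled beta-lactamase. Compound exposure lasts 5 hr at 37 C and 5% CO2; substrate loading follows for 2 hr at room temperature, with emission read at 460 and 530 nm.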

[15] = biological target: Thyrotropin-releasing hormone receptor (Homo sapiens) (UniProt P34981); test: qHTS assay to identify small molecule antagonists of the thyrotropin-releasing hormone receptor (TRHR) signaling pathway (AID 1346877; active = well fitted inhibition curve with a large enough effect in the repeat runs, not every such curve was filed as active; note: series mostly up to about 51 µM)
Outline: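 In this cell-based calcium flux format, HEK293 cells expressing TRHR received test compound for 5 min before the agonist TRH (1 nM final). Dye loading lasted 2 h at 37 °C.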

[16] = biological target: Thyrotropin-releasing hormone receptor (Homo sapiens) (UniProt P34981); test: qHTS assay to identify small molecule agonists of the thyrotropin-releasing hormone receptor (TRHR) signaling pathway (AID 1346891; calls by dose curve; note: series mostly up to about 58 µM)
Outline: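 Cells: TRHR-Hek293, seeded and incubated 18 h. Dye loading: 2 h at 37 °C. Compound added from DMSO stock by pin tool. Read-out: kinetic calcium fluorescence over 3 min.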

[17] = Human pregnane X receptor (PXR) small molecule agonists, qHTS cell viability counter screen (AID 1346977); note: nearly all actives have a fitted effect of over 50% in size; note: potency is the fitted concentration of half-maximal effect
Outline: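 Cytotoxicity counter screen run in the same wells as the PXR luciferase assay, using PXR-Luc HepG2 cells in charcoal-stripped serum medium. Viability: CellTiter-Fluor fluorescence after 24hr compound treatment.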

[18] = qHTS assay to identify small molecule antagonists of the progesterone receptor (PR) signaling pathway - cell viability counter screen (AID 1346798); note: series mostly up to about 92 µM; nearly all actives have a fitted effect of over 50% in size
Outline: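 Counter screen for cytotoxicity: viability of PR-UAS-bla HEK293T cells was measured with CellTiter-Glo luminescence following 16 hr compound exposure in the presence of R5020.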

[19] = qHTS assay to identify small molecule agonists of the TGF-beta/Smad signaling pathway - cell viability counter screen (AID 1346829); note: nearly all actives have a fitted effect of over 45% in size; note: potency is the fitted concentration of half-maximal effect
Outline: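 Luminescence from CellTiter-Glo, read after a 30 min room-temperature incubation, gives cell viability of SBE-bla HEK 293T cells treated 5 hr with compounds at 37 C.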

[20] = qHTS assay to identify small molecule agonists of the estrogen receptor beta (ER-beta) signaling pathway - cell viability counter screen (AID 1259380); note: nearly all actives have a fitted effect of over 30% in size; note: potency is the fitted concentration of half-maximal effect
Outline: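 Viability of ER-beta-UAS-bla HEK293T cells was determined by CellTiter-Glo luminescence following 16 hr treatment with test compounds at 37C.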

Measured: Potency

Sequence of Thyrotropin receptor (Homo sapiens) (P16473 whole entry, looked up): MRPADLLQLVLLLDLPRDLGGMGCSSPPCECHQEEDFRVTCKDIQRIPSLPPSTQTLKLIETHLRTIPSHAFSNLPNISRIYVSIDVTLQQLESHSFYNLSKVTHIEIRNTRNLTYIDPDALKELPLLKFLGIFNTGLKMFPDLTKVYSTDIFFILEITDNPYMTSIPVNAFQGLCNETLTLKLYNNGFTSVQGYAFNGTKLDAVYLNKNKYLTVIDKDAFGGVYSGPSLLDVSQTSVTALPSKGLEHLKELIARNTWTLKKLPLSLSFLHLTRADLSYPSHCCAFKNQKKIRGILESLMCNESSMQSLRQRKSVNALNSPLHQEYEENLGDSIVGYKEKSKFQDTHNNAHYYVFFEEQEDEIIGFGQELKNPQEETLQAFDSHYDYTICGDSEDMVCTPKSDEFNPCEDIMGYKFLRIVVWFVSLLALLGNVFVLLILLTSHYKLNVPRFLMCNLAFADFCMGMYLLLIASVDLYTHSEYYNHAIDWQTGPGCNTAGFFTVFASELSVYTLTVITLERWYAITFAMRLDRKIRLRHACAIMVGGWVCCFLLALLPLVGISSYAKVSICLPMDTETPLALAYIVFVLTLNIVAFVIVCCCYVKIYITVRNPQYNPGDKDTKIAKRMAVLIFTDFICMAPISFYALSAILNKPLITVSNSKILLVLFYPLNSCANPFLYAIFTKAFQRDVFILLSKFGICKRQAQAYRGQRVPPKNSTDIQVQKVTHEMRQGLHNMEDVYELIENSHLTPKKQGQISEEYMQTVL
Sequence of Progesterone receptor (Homo sapiens) (P06401 whole entry, looked up): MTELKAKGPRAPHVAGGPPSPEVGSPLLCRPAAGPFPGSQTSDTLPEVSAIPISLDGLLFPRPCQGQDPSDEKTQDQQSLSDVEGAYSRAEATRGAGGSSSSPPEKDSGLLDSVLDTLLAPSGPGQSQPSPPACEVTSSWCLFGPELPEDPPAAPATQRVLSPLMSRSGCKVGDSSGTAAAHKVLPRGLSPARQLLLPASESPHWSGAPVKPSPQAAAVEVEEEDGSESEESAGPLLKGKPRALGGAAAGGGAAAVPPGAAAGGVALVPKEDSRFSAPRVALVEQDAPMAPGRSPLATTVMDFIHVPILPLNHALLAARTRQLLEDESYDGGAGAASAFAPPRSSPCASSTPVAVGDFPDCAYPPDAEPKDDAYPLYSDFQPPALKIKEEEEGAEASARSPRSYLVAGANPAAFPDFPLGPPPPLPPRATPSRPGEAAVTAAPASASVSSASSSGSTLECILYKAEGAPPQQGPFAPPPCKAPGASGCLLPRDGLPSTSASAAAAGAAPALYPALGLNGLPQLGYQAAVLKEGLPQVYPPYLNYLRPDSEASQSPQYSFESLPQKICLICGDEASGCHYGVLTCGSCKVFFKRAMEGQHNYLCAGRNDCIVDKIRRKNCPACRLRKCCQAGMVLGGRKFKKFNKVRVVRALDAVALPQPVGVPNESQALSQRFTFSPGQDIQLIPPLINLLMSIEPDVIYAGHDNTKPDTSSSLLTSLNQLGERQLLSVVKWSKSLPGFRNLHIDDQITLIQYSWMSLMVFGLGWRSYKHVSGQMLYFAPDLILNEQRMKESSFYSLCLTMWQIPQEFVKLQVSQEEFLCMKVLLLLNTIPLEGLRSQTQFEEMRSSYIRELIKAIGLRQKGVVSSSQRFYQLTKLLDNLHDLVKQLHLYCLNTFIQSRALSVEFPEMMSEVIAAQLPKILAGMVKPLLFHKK
Sequence of Estrogen receptor beta (Homo sapiens) (Q92731 whole entry, looked up, the tested form may be a part): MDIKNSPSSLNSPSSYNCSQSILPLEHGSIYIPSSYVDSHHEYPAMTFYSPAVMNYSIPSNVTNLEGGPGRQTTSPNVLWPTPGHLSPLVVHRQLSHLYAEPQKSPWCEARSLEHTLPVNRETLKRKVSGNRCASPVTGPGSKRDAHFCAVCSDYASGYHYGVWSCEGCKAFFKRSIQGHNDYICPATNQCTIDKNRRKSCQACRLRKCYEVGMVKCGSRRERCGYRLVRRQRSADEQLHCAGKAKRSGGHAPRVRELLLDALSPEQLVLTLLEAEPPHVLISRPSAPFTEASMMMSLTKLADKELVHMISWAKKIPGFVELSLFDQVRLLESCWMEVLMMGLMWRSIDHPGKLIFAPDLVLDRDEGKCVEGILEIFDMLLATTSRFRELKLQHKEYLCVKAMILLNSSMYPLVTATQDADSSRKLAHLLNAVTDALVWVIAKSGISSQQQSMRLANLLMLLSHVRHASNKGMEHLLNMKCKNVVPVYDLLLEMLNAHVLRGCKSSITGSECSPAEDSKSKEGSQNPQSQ
Sequence of Estrogen receptor (Homo sapiens) (P03372 whole entry, looked up): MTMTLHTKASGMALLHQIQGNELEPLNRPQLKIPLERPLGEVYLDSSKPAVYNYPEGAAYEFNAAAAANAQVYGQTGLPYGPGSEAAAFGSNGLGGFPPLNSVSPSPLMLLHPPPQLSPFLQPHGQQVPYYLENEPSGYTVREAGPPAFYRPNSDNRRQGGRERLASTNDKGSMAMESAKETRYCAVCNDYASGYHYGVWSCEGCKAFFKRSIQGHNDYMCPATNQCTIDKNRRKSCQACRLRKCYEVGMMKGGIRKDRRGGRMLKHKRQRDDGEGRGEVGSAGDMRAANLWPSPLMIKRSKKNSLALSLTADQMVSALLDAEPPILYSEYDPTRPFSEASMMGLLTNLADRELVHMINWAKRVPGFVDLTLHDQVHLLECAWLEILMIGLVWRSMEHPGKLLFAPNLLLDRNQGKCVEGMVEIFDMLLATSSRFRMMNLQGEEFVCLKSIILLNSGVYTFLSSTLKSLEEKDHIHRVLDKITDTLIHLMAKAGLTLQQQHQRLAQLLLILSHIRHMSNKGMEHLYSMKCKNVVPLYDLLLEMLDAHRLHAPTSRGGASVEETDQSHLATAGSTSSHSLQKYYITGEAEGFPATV
Sequence of Thyrotropin-releasing hormone receptor (Homo sapiens) (P34981 whole entry, looked up): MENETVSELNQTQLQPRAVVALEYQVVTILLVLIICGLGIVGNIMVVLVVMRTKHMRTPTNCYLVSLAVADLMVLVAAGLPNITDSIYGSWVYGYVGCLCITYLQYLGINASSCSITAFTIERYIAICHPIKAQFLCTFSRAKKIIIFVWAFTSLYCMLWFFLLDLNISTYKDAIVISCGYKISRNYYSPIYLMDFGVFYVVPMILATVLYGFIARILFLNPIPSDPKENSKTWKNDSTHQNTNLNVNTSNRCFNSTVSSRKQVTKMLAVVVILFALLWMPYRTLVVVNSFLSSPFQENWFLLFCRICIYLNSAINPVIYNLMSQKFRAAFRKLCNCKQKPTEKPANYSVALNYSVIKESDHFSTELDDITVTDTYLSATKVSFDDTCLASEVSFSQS
Sequence of Androgen receptor (Homo sapiens) (P10275 whole entry, looked up): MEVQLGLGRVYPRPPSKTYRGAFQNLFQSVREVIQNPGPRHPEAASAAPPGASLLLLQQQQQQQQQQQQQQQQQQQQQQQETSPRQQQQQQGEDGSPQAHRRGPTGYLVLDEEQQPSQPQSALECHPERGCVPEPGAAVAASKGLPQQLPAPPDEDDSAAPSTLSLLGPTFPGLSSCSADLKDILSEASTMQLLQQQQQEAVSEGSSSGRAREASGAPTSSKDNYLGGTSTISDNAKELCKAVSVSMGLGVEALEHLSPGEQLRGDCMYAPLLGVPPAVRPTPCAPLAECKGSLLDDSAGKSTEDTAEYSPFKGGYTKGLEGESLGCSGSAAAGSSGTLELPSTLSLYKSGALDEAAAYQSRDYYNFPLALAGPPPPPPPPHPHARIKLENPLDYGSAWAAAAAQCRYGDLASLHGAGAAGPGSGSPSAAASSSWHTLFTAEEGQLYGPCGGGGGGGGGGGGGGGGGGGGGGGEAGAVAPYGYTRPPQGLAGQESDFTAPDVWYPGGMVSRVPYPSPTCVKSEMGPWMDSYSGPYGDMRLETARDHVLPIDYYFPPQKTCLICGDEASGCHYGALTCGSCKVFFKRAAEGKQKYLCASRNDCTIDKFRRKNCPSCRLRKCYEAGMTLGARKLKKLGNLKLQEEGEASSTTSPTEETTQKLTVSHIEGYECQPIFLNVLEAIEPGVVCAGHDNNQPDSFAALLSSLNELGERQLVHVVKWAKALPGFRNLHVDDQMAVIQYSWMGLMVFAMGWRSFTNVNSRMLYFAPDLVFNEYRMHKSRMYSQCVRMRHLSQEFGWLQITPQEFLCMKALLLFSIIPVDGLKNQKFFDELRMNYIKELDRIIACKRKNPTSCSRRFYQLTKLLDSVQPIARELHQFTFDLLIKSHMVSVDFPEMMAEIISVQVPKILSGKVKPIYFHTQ

CC(C)CCOCc1ccccc1
not listed: [18] | [19] | [20]
inactive: all other assays above

CC(C)(C)c1cc(C(C)(C)C)c(O)c(C(C)(C)C)c1
not listed: [4] | [20]
inactive: all other assays above

Cc1cc(C(C)(C)C)c(O)c(C(C)(C)C)c1
not listed: [4] | [6] | [19] | [20]
inactive: all other assays above

Cc1cccc([N+](=O)[O-])c1C(=O)O
not listed: [4] | [15] | [16] | [20]
inactive: all other assays above

CCC(CO)(CO)COCC(CC)(CO)CO
not listed: [4] | [6] | [7]
inactive: all other assays above

CC(C)(C)c1ccccc1
not listed: [4] | [6] | [7] | [18]
inactive: all other assays above

CCC(=O)/C=C/C1C(C)=CCCC1(C)C (configuration not stated)
not listed: [4] | [6] | [20]
inactive: all other assays above

CCOc1ccc2c(c1)C(C)=CC(C)(C)N2
not listed: [1] | [2] | [7] | [11] | [14]
inactive: all other assays above

O=C(O)c1cccc(C(=O)O)c1
not listed: [1] | [2] | [4] | [11] | [18] | [19]
inactive: all other assays above

c1ccc2c(c1)CCCC2C1=NCCN1 (configuration not stated)
not listed: [1] | [2] | [4] | [19]
inactive: all other assays above

CC1=CC(=O)c2ccccc2C1=O
inactive: [4] | [6] | [10] | [12] | [14] | [15] | [16]
38.6 µM (active) and inactive: [9]
active: [3] 43.3 µM | [20] 24.3 µM and 26.6 µM | [5] 24.3 µM | [13] 49 µM | [19] 54.9 µM | [17] 43.3 µM

CCCNC(C)C(=O)Nc1ccccc1C (configuration not stated)
not listed: [1] | [2] | [4] | [19]
inactive: all other assays above

CCN(CC)C(=S)SSC(=S)N(CC)CC
active: [11] 0.237 µM
not listed: [2] | [5] | [17] | [18] | [20]
inactive: all other assays above

Nc1nc2ccccc2[nH]1
not listed: [1] | [2] | [4] | [10] | [19]
inactive: all other assays above

CC(C)CCOC(=O)c1ccc(N(C)C)cc1
active: [6] 2.98 µM
not listed: [2] | [4] | [8] | [9] | [20]
inactive: all other assays above
